Source: PubChem
Shown are actives, neighbours in structure and some others; about 2.8% of the full set was active somewhere.
HTRA1 inhibitor = inhibitors of human serine peptidase HTRA1. Q92743. recombinant HTRA1, FP-rhodamine activity-based probe, fluorescence polarization. inhibition, % at 5.96 µM. 340,000 compounds, 0.5% hits; in the data active = inhibition above about 36%
Target sequence (Q92743 whole entry, looked up): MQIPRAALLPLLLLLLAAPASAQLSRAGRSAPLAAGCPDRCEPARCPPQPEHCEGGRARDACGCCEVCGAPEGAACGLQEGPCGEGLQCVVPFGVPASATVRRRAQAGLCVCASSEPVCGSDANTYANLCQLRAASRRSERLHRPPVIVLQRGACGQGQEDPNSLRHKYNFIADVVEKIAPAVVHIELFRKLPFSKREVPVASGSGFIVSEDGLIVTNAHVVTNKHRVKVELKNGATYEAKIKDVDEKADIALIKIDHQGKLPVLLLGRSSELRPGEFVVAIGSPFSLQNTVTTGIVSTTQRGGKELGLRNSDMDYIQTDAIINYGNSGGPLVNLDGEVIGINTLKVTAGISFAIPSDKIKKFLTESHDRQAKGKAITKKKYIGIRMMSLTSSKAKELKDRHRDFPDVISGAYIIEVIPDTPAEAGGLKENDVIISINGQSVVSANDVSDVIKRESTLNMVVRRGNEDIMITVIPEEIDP
PAFAH1B3 FP inh = inhibitors of human PAFAH1B3. recombinant PAFAH1B3, FP-rhodamine probe, fluorescence polarization. inhibition, % at 3.39 µM. 340,000 compounds, 0.28% hits. AID 492972;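 active = inhibition above the screen-wide average of all tested compounds plus 3 SD, cut at about 25% in these data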
PAFAH1B2 inh = inhibitors of human PAFAH1B2 | P68402 | recombinant PAFAH1B2, FP-rhodamine activity probe, fluorescence polarization | inhibition, % at 3.39 µM | 340,000 compounds, 1.2% hits;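 active = inhibition above the mean of all tested compounds plus 3 SD, cut at about 24% in these data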
pPAFAH FP inh = inhibitors of human plasma PAF acetylhydrolase (pPAFAH). Q13093. recombinant pPAFAH, FP-rhodamine probe fluorescence polarization. inhibition, % at 3.39 µM. 330,000 compounds, 1.5% hits. AID 463082;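 active = inhibition above the mean inhibition across the screen plus 3 SD, cut at about 25% in these data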;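 note: inhibitors block binding of the rhodamine activity-based probe so polarization drops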
PAFAH2 FP inh = PAFAH2 (human) inhibition; recombinant PAFAH2, FP-rhodamine activity probe, fluorescence polarization; Q99487; 340,000 compounds, 0.99% hits; inhibition, % at 3.39 µM; AID 492956;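 active = inhibition above the mean over all tested compounds plus 3 SD, cut at about 30% in these data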;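 note: inhibitors block probe labeling of enzyme so polarization drops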
DAGLB inh = blocks human DAGLB lipase activity | inhibition, % at 5.17 µM | HEK293T DAGLB membrane lysate, EnzChek fluorogenic substrate | Q8NCG7 | 340,000 compounds, 0.059% hits | AID 504411; in the data active = inhibition above about 34%
pPAFAH confirm = pPAFAH (human) inhibition, confirmed | inhibition, % at 3.39 µM | shares compounds with pPAFAH FP inh | recombinant pPAFAH, FP-Rh probe fluorescence polarization | 2,300 compounds, 72% hits | AID 463230;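 active = mean inhibition of the triplicate above the hit cutoff set for the earlier primary screen, cut at about 25% in these data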
Hits are given with their value; - = inactive; . = no result shown.

SMILES	HTRA1 inhibitor	PAFAH1B3 FP inh	PAFAH1B2 inh	pPAFAH FP inh	PAFAH2 FP inh	DAGLB inh	pPAFAH confirm
COC(=O)C1CCN(C(=O)COC(=O)/C=C/c2ccc(O)c(OC)c2)CC1	-	-	-	-	-	-	.
Nc1c(C(=O)NC2CC2)sc2nc3c(c(-c4ccco4)c12)CC/C3=C/c1ccco1	54	56	28	89	46	-	48
O=[N+]([O-])c1cc(/C=N/Nc2nc3ccccc3[nH]2)c(O)cc1O	.	.	.	40	.	.	34
Cc1cc(C)c(S(=O)(=O)NCC(c2ccco2)N2CCc3ccccc3C2)c(C)c1 (stereo not drawn)	-	-	-	-	-	-	.
Oc1ccccc1C=NNC(=S)NC1CC2C=CC1C2 (stereo not drawn)	-	.	.	.	.	-	.
COc1cc(/C=C2\SC(=O)N(CC(=O)Nc3ccccc3F)C2=O)cc(Cl)c1O	-	-	-	-	-	-	.
NNC(=S)Nc1cccc(-c2n[nH]c(=S)o2)c1	-	-	-	39	-	-	-
CNC(=O)N(O)C1N(C)C(=O)N(Cc2ccccc2)C1(C)C (stereo not drawn)	-	-	-	-	-	-	.
O=C(O)c1ccc(N/N=C/c2ccc(-c3cccc(Cl)c3)o2)cc1	-	-	-	65	-	-	47
O=C(NCc1ccc(OC(F)(F)F)cc1)C1CC(c2c(Cl)cccc2Cl)=NO1 (stereo not drawn)	-	-	-	38	-	-	-
COc1ccc(CNc2ncnc3c2[nH]c2cc(OC)c(OC)cc23)cc1	-	-	-	36	-	-	-
O=C(COC(=O)c1cccnc1Cl)NCC1CCCO1 (stereo not drawn)	-	-	-	-	-	-	.
N#CC1=C(N)n2c(s/c(=C\c3ccco3)c2=O)=C(C#N)C1c1ccco1 (stereo not drawn)	-	-	-	53	-	-	-
O=C1c2ccccc2C(=O)c2cc(S(=O)(=O)Nc3ccccc3)ccc21	-	-	-	37	-	-	34
COc1ccc(N2CCN(C(=O)c3ccccc3NC(=O)c3ccccc3)CC2)cc1	-	-	-	-	-	-	.
Nc1cc2nc3ccccc3oc-2cc1=O	-	-	-	36	-	-	-
CC(C)N(C(=O)Cn1cc(S(=O)(=O)CC(=O)NCc2ccc(F)cc2)c2ccccc21)C(C)C	-	-	-	-	-	-	.
CCCC[C@H]1COCCS(=O)(=O)N1Cc1cccc(F)c1	-	-	-	-	-	-	.
C=CCSC1=N/C(=C\C=C\c2ccco2)C(=O)S1	-	-	-	61	33	-	-
CCN(CC)C(=O)[C@H]1C[C@H](CC(=O)NC/C=C(\C)CCC=C(C)C)C(=O)N2CCc3c([nH]c4cc(CCC(=O)N(C)C)ccc34)[C@]12C	-	-	-	63	-	-	50
S=c1[nH]nc(-c2cc(-c3ccccc3)n[nH]2)n1/N=C/c1ccc(Br)s1	-	-	-	54	-	-	70
C[C@H](CO)N1C[C@H](C)[C@@H](CN(C)C(=O)Nc2ccc3c(c2)OCO3)Oc2ccc(NC(=O)NC3CCCCC3)cc2C1=O	-	-	-	-	-	-	.
CN1CCN(CCCN2c3ccccc3Sc3ccc(Cl)cc32)CC1	-	-	-	45	-	-	42
C(#Cc1ccccc1)C[N+]1(CC#Cc2ccccc2)CCCC1	-	-	-	-	-	-	.
CCc1ccc(NC(=O)Nc2cc(C(=O)NCC3CCCO3)ccc2N2CC3CC(C2)c2cccc(=O)n2C3)cc1 (stereo not drawn)	-	-	-	87	-	-	94
SMILES	HTRA1 inhibitor	PAFAH1B3 FP inh	PAFAH1B2 inh	pPAFAH FP inh	PAFAH2 FP inh	DAGLB inh	pPAFAH confirm
CCOc1ccc(-n2ccnc2)nn1	-	-	-	45	-	-	-
CC(C)N1CC=C2C(C#N)=C(N)C(C#N)(C#N)C(c3ccccc3)C2C1 (stereo not drawn)	-	-	-	-	-	-	.
CCCCNC(=O)C(C1CCCCC1)N(CCN(C)C)C(=O)CCCN1C(=O)NC(c2ccc(-c3ccccc3)cc2)C(C(=O)OCc2ccccc2)=C1C (stereo not drawn)	-	-	-	-	-	-	.
Cc1ccc(-c2cc(-c3ccc(C)o3)nc(N)c2C#N)cc1	-	-	-	-	-	-	.
O=C(NCC(O)c1ccc([N+](=O)[O-])cc1)C1=COCCO1 (stereo not drawn)	-	-	-	-	-	-	.
O=C(O)c1ccc(N/N=C/c2ccc(-c3cc(Cl)ccc3Cl)o2)cc1	-	-	-	37	-	-	56
CCN(CC)S(=O)(=O)c1ccc(C(=O)NNC(=O)c2csc(N3CCOCC3)n2)cc1	-	-	-	48	-	-	-
CC1=NOC(=O)/C1=C\c1ccc(-c2ccc(Br)cc2)o1	-	-	-	.	-	-	.
COc1ccc(N=C2NC(=O)/C(=C/c3ccc(O)c(OC)c3)S2)cc1	-	-	-	-	-	-	.
C=CCOc1ccc(C(c2c(C(=O)O)[nH]c3ccccc23)c2c(C(=O)O)[nH]c3ccccc23)cc1	-	-	66	44	55	-	30
COCCOC(=O)c1c(C)n(C)c2ccc(OC(=O)c3ccco3)cc12	-	-	-	-	-	-	.
Cc1cccc(N2CCN(C(=O)c3ccc4nc(N5CCCCC5)sc4c3)CC2)c1C	-	-	-	40	-	-	-
Oc1ccc(/C=C/c2ccnc3ccccc23)cc1	-	-	-	-	-	-	.
O=C(Nc1ccc(OC(F)(F)F)cc1)C1CCCN(S(=O)(=O)c2cnc[nH]2)C1 (stereo not drawn)	-	-	-	-	-	-	.
COc1ccc(OC)c(NC(=O)COC(=O)c2n[nH]c3ccccc23)c1	-	-	-	-	-	-	.
Cc1ccc(-c2cc(C(=O)N3CCN(c4ccccc4O)CC3)c3ccccc3n2)o1	-	-	-	66	-	-	-
CCOC(=O)C1=C(N)n2c(s/c(=C/c3ccco3)c2=O)=C(C(=O)OC)C1c1ccco1 (stereo not drawn)	-	-	-	-	-	-	.
Cc1ccc(-c2nnc(COC(=O)c3ccco3)o2)cc1	-	-	-	-	-	-	.
CCCCOc1ccc(Nc2cc(Cl)ccc2C(=O)O)cn1	-	-	-	57	-	-	41
COC(=O)c1ccc(C)c(NC(=O)CCNC(=O)c2ccc([N+](=O)[O-])cc2)c1	-	-	-	29	-	-	.
CCN(CC)C(=O)c1[nH]cnc1C(=O)Nc1cccc(Cl)c1	-	-	-	-	-	-	.
COc1ccc(COC(=O)c2cc([N+](=O)[O-])ccc2N2CCOCC2)cc1F	-	-	-	43	-	-	-
Cc1nnsc1C(=O)Nc1ccc(S(=O)(=O)N2CCC(C)CC2)cc1	-	-	-	-	-	-	.
NC(=O)c1ccc(NS(=O)(=O)c2ccc(Br)s2)cc1	-	-	-	-	-	-	.
Cn1ccc2cc(NC(=O)Nc3cccnc3)ccc21	-	-	-	37	-	-	-
Cc1cccc(Cc2cnc(N3C(=N)SC(C)C3=O)s2)c1 (stereo not drawn)	-	-	-	43	-	-	33
CC(OC(=O)CCNS(=O)(=O)c1cccs1)C(=O)Nc1ccc(S(N)(=O)=O)cc1 (stereo not drawn)	-	-	-	-	-	-	.
OCCN1CCN(CCCN2c3ccccc3Sc3ccc(C(F)(F)F)cc32)CC1	-	-	-	40	-	-	38
